Usually inhibition stands for the share of the control response that was lost under treatment.

This experiment concerns the target Estrogen receptor beta (Homo sapiens) (UniProt Q92731). The experiment in a line: ERbeta ligand binders by competition, primary screen, cell-based, Cos7 ERbeta-GFP, flow cytometry (AID 1210).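 Note: 0% = DMSO vehicle wells and 100% = complete loss of labeled estradiol signal.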 The note with it: fluorescent estrogen binding, stronger effect = higher value. (Flow cytometry measures light scatter and fluorescence of single cells or particles in a stream.)
Where [1] appears, read: ligand binding inhibition, at 0.1 µM.

SMILES strings stand for the structures. Activity calls are given as the source filed them.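 Rule for the calls: active = blocks over 70% of labeled estradiol binding at 10 µM, or over a set limit at 100 nM; inactive = the rest.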

Chain of Estrogen receptor beta (Homo sapiens) (Q92731 whole entry, looked up): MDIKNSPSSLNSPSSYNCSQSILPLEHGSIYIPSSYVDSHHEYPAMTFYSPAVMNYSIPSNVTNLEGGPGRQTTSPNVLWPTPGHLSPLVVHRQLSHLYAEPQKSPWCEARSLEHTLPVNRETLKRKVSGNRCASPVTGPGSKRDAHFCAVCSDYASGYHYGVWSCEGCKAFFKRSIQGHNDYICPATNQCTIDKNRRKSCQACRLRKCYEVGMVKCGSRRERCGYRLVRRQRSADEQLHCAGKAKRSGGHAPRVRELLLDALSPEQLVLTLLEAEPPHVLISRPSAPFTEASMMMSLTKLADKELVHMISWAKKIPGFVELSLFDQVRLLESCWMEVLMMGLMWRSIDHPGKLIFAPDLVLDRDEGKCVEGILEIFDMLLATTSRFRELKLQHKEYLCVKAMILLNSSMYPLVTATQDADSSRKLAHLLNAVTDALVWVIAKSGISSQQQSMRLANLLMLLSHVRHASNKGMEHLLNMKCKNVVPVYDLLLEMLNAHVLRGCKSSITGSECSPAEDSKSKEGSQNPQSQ

In the case of `O=S(=O)(c1cccc(-c2cn3cccnc3n2)c1)N1CCCCCC1`, the inhibition (at 10 µM) is 14% (inactive) and the inhibition under setting [1] was 17%.
`COc1cc(NC(=O)COc2ccc(-n3cnnn3)cc2)c(OC)cc1Cl`: the inhibition (at 10 µM) is 61% (inactive) and the inhibition under setting [1] turned out to be 17%.
`CCOc1ccc(Nc2oc(-c3ccccc3Cl)nc2C#N)cc1`: the inhibition was 25% (inactive) (at 10 µM) and 43% under setting [1].
With `Cn1c(-c2ccc3nc(N)sc3c2)nc2cc(N)ccc21`, the inhibition was 68% (inactive) (at 10 µM) and 17% under setting [1].
Turning to `COc1ccc(NC(=O)CSc2nc3ccccc3c3nc4ccccc4n23)cc1`, the inhibition is 38% (inactive) (at 10 µM) and 44% under setting [1].
Regarding `COc1cc(C(=O)Nc2nnc(-c3sccc3C)s2)cc(OC)c1OC`, the inhibition was 52% (inactive) (at 10 µM) and 34% under setting [1].
Taken in the same sequence, the figures for `O=c1cc(CSc2nnnn2-c2ccccc2)nc(Nc2ccc(F)cc2)[nH]1` were 0% (inactive) and 25%.
As for `Oc1ccc(-c2nnc(-c3ccccc3)c(-c3ccccc3)n2)cc1`, the inhibition was 38% (inactive) (at 10 µM) and 25% under setting [1].
Taken in the same sequence, the figures for `CC1(C)CC(=O)c2c(oc3cc(O)c(O)cc23)C1` were 11% (inactive) and 3%.
Taken in the same sequence, the figures for `Cc1cs/c(=N\N=C\c2ccc(O)cc2)n1Cc1ccco1` were 45% (inactive) and 21%.
Taken in the same sequence, the figures for `Cc1c(N=Cc2ccc(O)c(Br)c2)cccc1[N+](=O)[O-]` were 33% (inactive) and 34%.
In the case of `Nc1ccc2oc(-c3ccc4nc[nH]c4c3)nc2c1`, the inhibition (at 10 µM) is 62% (inactive) and the inhibition under setting [1] stood at 2%.
Taken in the same sequence, the figures for `CCn1c2ccccc2c2cc(NC(=O)CSc3nnc(-c4ccc(OC)cc4)n3N)ccc21` were 57% (inactive) and 24%.
Taken in the same sequence, the figures for `COc1cccc2sc(Nc3nnc(-c4ccc(F)cc4)o3)nc12` were 33% (inactive) and 17%.
Taken in the same sequence, the figures for `Cc1ccc(C(=O)N/N=C/c2ccc([N+](=O)[O-])s2)cc1` were 38% (inactive) and 58%.

Source of the values: PubChem BioAssay AID1210 (NMMLSC, 2008).
